Test results reported in PubChem BioAssay (NCATS).
Results filed as inconclusive are left out. Values without a mark were called inactive. Active and inactive are the calls of the source. Calls come from the whole dose curve; as a rule, active = well fitted inhibition curve with a large enough effect; inconclusive = small, poorly fitted or top-dose-only effect, or effect the other way; inactive = flat fitted curve, though single readings scatter.

target: ATP-dependent 6-phosphofructokinase (Trypanosoma brucei brucei) (UniProt O15648); test: qHTS Assay to Find Inhibitors of T. brucei phosphofructokinase: hit validation (AID 492961);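 for activity change, negative = inhibition: luminescence reports ADP formed as PFK phosphorylates fructose-6-phosphate with ATP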; conditions: T. brucei PFK, ADP-Glo luminescence; series mostly up to 51.4 µM; activity change, negative = inhibition: at the top concentration
Summary of the method: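 In this biochemical qHTS validation, titrated compounds were tested against 1.25 nM PFK with 0.1 mM ATP and 0.5 mM F6P. Percent activity came from controls lacking or containing enzyme.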
% is set by controls: 0 for no effect and ±100 for the full control effect; potency is the fitted concentration of half-maximal effect.

Chain of ATP-dependent 6-phosphofructokinase (Trypanosoma brucei brucei) (O15648 whole entry, looked up): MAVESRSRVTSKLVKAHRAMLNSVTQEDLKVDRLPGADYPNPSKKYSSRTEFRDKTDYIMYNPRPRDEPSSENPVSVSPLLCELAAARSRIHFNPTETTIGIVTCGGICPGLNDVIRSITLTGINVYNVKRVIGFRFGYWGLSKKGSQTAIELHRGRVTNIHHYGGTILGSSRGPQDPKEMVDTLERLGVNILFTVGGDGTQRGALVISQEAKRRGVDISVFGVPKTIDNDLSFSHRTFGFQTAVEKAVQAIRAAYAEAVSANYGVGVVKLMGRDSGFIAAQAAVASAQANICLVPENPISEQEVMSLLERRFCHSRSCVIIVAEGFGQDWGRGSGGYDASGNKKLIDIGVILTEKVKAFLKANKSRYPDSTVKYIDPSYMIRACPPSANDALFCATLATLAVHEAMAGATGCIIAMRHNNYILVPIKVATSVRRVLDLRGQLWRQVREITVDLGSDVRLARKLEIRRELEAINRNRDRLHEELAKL

Row | Structure (SMILES) | activity change, negative = inhibition | Potency
1 | FC(F)OC(F)(F)C(F)Cl (centres undefined) | 5.78% | 
2 | C[N+]1(C)CCCCC1COC(=O)C(O)(c1ccccc1)c1ccccc1 (centres undefined) | 0.458% | 
3 | ClC=C(Cl)Cl | 24.9% | 
4 | N#CC1(N2CCCCC2)CCCCC1 | 9.89% | 
5 | C/C(=C\c1csc(C)n1)[C@@H]1C[C@@H]2O[C@]2(C)CCC[C@H](C)[C@H](O)[C@@H](C)C(=O)C(C)(C)[C@@H](O)CC(=O)O1 | -12.4% | 
6 | Clc1ccccc1Cl | 0% | 
7 | Clc1ccc(Cl)cc1 | 0.994% | 
8 | O[C@H]1[C@H]2[C@H](O)CCCN2C[C@H]1O | -2.98% | 
9 | O=c1[nH]cc(N(CCCl)CCCl)c(=O)[nH]1 | -8.37% | 
10 | O=[N+]([O-])C(Br)(CO)CO |  | 8.91 µM (active)
11 | C[C@H]1CCC[C@H](O)CCCCCc2cc(O)cc(O)c2C(=O)O1 | -5.73% | 
12 | C[C@@H](Cc1ccccc1)NCCC(c1ccccc1)c1ccccc1 | 4.19% [at 24.3 µM] | 
13 | S=C(S)N1CCNCC1 | -4.43% | 
14 | O=c1[nH]c(=O)n(Cl)c(=O)n1Cl | 3.51% | 
15 | CCC1(c2ccccc2)C(=O)NC(=O)N(C)C1=O (centres undefined) | -2.32% | 
16 | COC1=CC=C2[C@H]3Cc4ccc(OC)c5c4[C@@]2(CCN3C)[C@H]1O5 | 2.22% [at 24.3 µM] | 
17 | ClCC1CO1 (centres undefined) | 0.95% | 
18 | O=C1CN=C(c2ccccc2)c2cc(Cl)ccc2N1CC1CC1 | 0% | 
19 | c1csc(C2(N3CCCCC3)CCCCC2)c1 | -8.28% | 
20 | CC(=O)OO | -2.08% | 

Row | Structure (SMILES) | activity change, negative = inhibition | Potency
21 | O=[N+]([O-])c1ccccc1 | -5.77% | 
22 | CCOC(=O)c1ccccc1C(=O)OCC | 11.7% | 
23 | COCC(C)N(C(=O)CCl)c1c(C)csc1C (centres undefined) | 4.07% | 
24 | O=C1CN(O)C(c2ccccc2)=c2cc(Cl)ccc2=N1 | -9.27% | 
25 | C=CCN1CC[C@]23c4c5ccc(O)c4O[C@H]2[C@@H](O)C=C[C@H]3[C@H]1C5 | -0.88% | 
26 | F/C(COc1ccc2c(c1)[nH]c1ccccc12)=C1/CN2CCC1CC2 | 0% | 
27 | C[CH2][Hg][S]c1ccccc1C(=O)O |  | 14.1 µM (active)
28 | CCN(CC)C(=O)/C(Cl)=C(\C)OP(=O)(OC)OC | -6.21% | 
29 | O=S(=O)(O)c1cc(O)ccc1O | 18.2% [at 24.3 µM] | 
30 | O=C(OCCN1CCCCC1)C(O)(c1ccccc1)c1ccccc1 | -0.184% | 
31 | CCCC(=O)OC(C(Cl)(Cl)Cl)P(=O)(OC)OC (centres undefined) | 1.58% | 
32 | O=C/C=C/c1ccccc1 | -4.33% | 
33 | CC(=O)O[C@H]1CC[C@H]2[C@@H]3CCC4=CC(=O)CCC4=C3C=C[C@]12C | -2.14% | 
34 | CCON=O | 0.956% | 
35 | [Cl-].[Cl-].[Hg+2] |  | 8.91 µM (active)
36 | c1ccc(C2(N3CCCC3)CCCCC2)cc1 | 3.29% | 
37 | CC(Cc1ccccc1)NC=O (centres undefined) | -0.866% | 
38 | COc1ccc2c3c1O[C@H]1C(=O)CC[C@H]4[C@@H](C2)N(C)CC[C@]314 | -8.88% | 
39 | O=CC=O | -6.14% | 
